Compound activity as filed in PubChem BioAssay.
HepG2 tox: qHTS for Inhibitors of TGF-b: Cytotox Counterscreen; HepG2 CAGA-GFP viability, ATP luminescence, 18 h; Potency, µM (series often up to 46.1 µM), inactives show at the highest dose activity change, negative = cytotoxicity, actives largely listed as cytotoxic; actives 0.76% (n = 410,000); AID 588856, 2011
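CellTiter-Glo luminescence gave cytotoxicity after 18 hours at 37 degrees C. The cells were HepG2 CAGA-GFP in 1% FBS DMEM, stimulated with 500 pg/mL TGF-beta after compound addition. %Activity was normalised to no-cell wells (complete cell-killing) and DMSO (no toxicity), and curves were fitted and classified.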
TGFb inhibitor: qHTS for Inhibitors of TGF-b | HepG2 CAGA-GFP TGF-b/SMAD3 reporter, GFP fluorescence, 18 h; TGF-beta stimulated, 500 pg/mL final | Potency, µM (titrated, usually from 46.1 µM), for inactives: top-dose activity, negative = inhibition, usual class: inhibitors | actives 1.2% (n = 410,000) | AID 588855, 2011; note: % is set by controls: 0 for no effect and ±100 for the full control effect; nearly all actives have a fitted effect of over 65% in size
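Using HEPG2 CAGA-GFP reporter cells at 1000 cells/well, we pinned test compounds, stimulated with recombinant TGF-beta (500 pg/mL final) and measured total well GFP after 18 h.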
S2 tox: Viability Counterscreen for Primary qHTS for Inhibitors of ATXN expression | S2 cells (HEK-293 line with an ATXN2-luciferase reporter) viability, CellTiter-Fluor protease fluorescence, 24 h | Potency, µM (highest dose often 56.7 µM), actives largely listed as cytotoxic | actives 0.49% (n = 400,000) | AID 651635, 2014; note: nearly all actives have a fitted effect of over 40% in size
HT1080NT lethal: qHTS for induction of synthetic lethality in tumor cells producing 2HG: qHTS for the HT-1080-NT fibrosarcoma cell line; actives 1.6% (n = 360,000); AID 686970, 2013; Potency, µM (series often up to 46.1 µM), without a hit: top-dose activity, negative = less viability, usual class: cytotoxic; HT-1080-NT fibrosarcoma viability, CellTiter-Glo ATP luminescence, 48 h;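 note: NT is the 2HG producing partner of a matched IDH1 knockdown line; 0% = DMSO-treated cells and -100% = media-only wells without cells; nearly all actives have a fitted effect of over 55% in size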
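Compounds were tested in concentration-response format on HT-1080-NT cells for 48 hours at 37 degrees C. Cell viability came from CellTiter-Glo luminescence; curves were classified by r2, response magnitude and activity.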
HT1080 IDH1KD tx: qHTS for induction of synthetic lethality in tumor cells producing 2HG: qHTS for the HT-1080-IDH1KD cell line; HT-1080 IDH1 knockdown viability, ATP luminescence, 48 h; Potency, µM (titrated, usually from 46.1 µM), for inactives: top-dose activity, negative = toxicity, actives largely listed as cytotoxic; actives 2% (n = 360,000); AID 686971, 2013;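 note: 0% = DMSO wells and -100% = cell-free medium wells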
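% activity derives from luminescence (CellTiter-Glo), normalised to DMSO and no-cell wells. HT-1080-IDH1KD cells, 750/well, had 48 h compound exposure at 37 °C.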
ATXN2 expr inh: Primary qHTS for Inhibitors of ATXN expression; HEK-293 ATXN2-luciferase reporter, luminescence, 24 h; Potency, µM (doses to about 57 µM), without a hit: top-dose activity change, negative = inhibition, most hits filed as inhibitors; actives 0.72% (n = 360,000); AID 1745845, 2022; note: % is set by controls: 0 for no effect and ±100 for the full control effect; nearly all actives have a fitted effect of over 55% in size
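ATXN2-luciferase reporter cells (luciferase flanked by upstream and downstream ATXN2 gene portions) were treated 24 h at 37 °C with compounds at up to 57 uM. SteadyGlo luminescence gave expression; GF-AFC fluorescence gave viability.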
An asterisk follows results filed as active; i = inactive; ? = inconclusive; · = no result given; ! = not confirmed by another sample; [ ] = dose if it differs, or a comment. This is a sample that favours compounds with a hit; in the whole collection about 3.8% have one here. Calls come from the whole dose curve; as a rule, active = well fitted curve in the direction sought with a large enough effect; inconclusive = small, poorly fitted or top-dose-only effect, or another doubt; inactive = no such curve, though single readings can be large; an effect the other way counts as inactive or inconclusive. Potency is the fitted concentration of half-maximal effect.

SMILES	HepG2 tox	TGFb inhibitor	S2 tox	HT1080NT lethal	HT1080 IDH1KD tx	ATXN2 expr inh
O=C1CN2CCOC2(c2ccccc2Cl)c2cc(Cl)ccc2N1 (centres undefined)	·	·	i	·	·	5%
COc1ccccc1CNC(=O)Cn1c(=O)oc2cc(S(=O)(=O)N3CCC(C)CC3)ccc21	-33%	?	i	·	·	-20%
C[C@]12C=CC(=O)C=C1CC[C@@H]1C2=CC[C@]2(C)[C@@H](C(=O)CN3CCN(c4cc(N5CCCC5)nc(N5CCCC5)n4)CC3)CC[C@@H]12	25µM*	2%	?	-26%	-25%	-22%
CN1C(=O)/C(=C/C=C/c2ccco2)C(=O)NC1=S	-11%	?	i	5%	4%	3%
COc1cc2c(c(OC)c1OC)-c1ccc(O)c(=O)cc1C(NC(C)=O)CC2 (centres undefined)	-2%	?	?	0.0052µM*	0.041µM*	0%
O=C(NCC1=C(c2cccc3ccccc23)C[C@@H]2CC[C@H]1N2Cc1ccco1)c1ccc([N+](=O)[O-])cc1	-41%	?	14µM*	?	?	?
Clc1ccc(C(c2ccc(Cl)cc2)n2cc[n+](CC(OCc3ccc(Cl)cc3Cl)c3ccc(Cl)cc3Cl)c2)cc1 (centres undefined)	13µM*	18µM*	18µM*	5.2µM*	5.8µM*	28µM*!
COc1cc2[nH]c(=O)n(Cc3ccc(C(=O)N4CCN(c5ccc(Cl)cc5)CC4)cc3)c(=O)c2cc1OC	-8%	?	i	·	·	-11%
CC[C@@H](C)[C@H](C(CC(=O)N1CCCC1[C@@H](OC)[C@H](C)C(=O)N[C@H](Cc1ccccc1)c1nccs1)OC)N(C)C(=O)[C@H](NC(=O)[C@@H](C(C)C)N(C)C)C(C)C (some centres undefined)	-22%	-62%	?	0.26µM*	?	9%
CC1OC(O[C@H]2C[C@@H](O)[C@]3(CO)[C@H]4[C@H](O)C[C@]5(C)[C@@H](C6=CC(=O)OC6)CC[C@]5(O)[C@@H]4CC[C@]3(O)C2)C(O)C(O)C1O (some centres undefined)	-51%	0.56µM*	·	·	·	·
CCOC(=O)c1ccccc1NC(=O)N(Cc1ccc(CC)cc1)Cc1cn[nH]c1-c1ccc(OC)cc1	-10%	?	·	·	·	·
CCC(=O)O[C@@H]1C=C2CCC3C(CCC4(C)C3CC[C@@H]4OC(=O)CC)C2CC1 (some centres undefined)	·	·	i	·	·	0%
CCn1nc(-c2ccccc2)nc2c(=O)n(C)c(=O)nc1-2	-96%	0.56µM*	·	4.1µM*	5.8µM*	28µM*
C[C@]12CCC3[C@@H](CC[C@@H]4C[C@H](O)CC[C@]34C)[C@@H]1CCC2=O (some centres undefined)	-14%	-7%	i	13%	-2%	5%
NCC[C@H](O)C(=O)N[C@@H]1C[C@H](N)[C@@H](O[C@H]2O[C@H](CN)[C@@H](O)[C@H](O)[C@H]2N)[C@H](O[C@@H]2O[C@H](CO)[C@@H](O)[C@H]2O)[C@H]1O	·	·	i	·	·	·
C[C@H]1CC[C@@H]2[C@@H](C)[C@H]3[C@H](C[C@H]4[C@@H]5CC=C6C[C@@H](O[C@@H]7O[C@H](CO)[C@H](O)[C@H](O[C@@H]8O[C@H](CO)[C@@H](O)[C@H](O)[C@H]8O)[C@H]7O[C@@H]7O[C@@H](C)[C@H](O)[C@@H](O)[C@H]7O)CC[C@]6(C)[C@H]5CC[C@]34C)N2C1	13µM*	?	·	3%	-11%	?
S=C(SSC(=S)N1CCCCC1)N1CCCCC1	·	·	10µM*!	·	·	-90%
c1cc2n(c1)-c1c(ccc3c1OCO3)CNC2c1ccc2c(c1)OCO2 (centres undefined)	-14%	-4%	i	?	?	-3%
CN(C)CCCN1c2ccccc2Sc2ccc(Cl)cc21	18µM*!	?	i	15µM*!	?	20µM*!
Cn1c(O)c(C=NC2CCCCC2)c(=O)[nH]c1=S	-7%	-5%	i	4%	23%	0%
Brc1ccc(-[n+]2c(-c3ccccc3)cc(-c3ccccc3)cc2-c2ccccc2)cc1	-39%	?	?	16µM*	13µM*	?
O=C(Nc1ccc(Cl)c(C(F)(F)F)c1)NC1CC2CCCC(C1)N2Cc1ccccc1 (centres undefined)	-115%	20µM*	?	18µM*	?	?
Cc1nc2c(=O)n(C)c(=O)nc-2n(C)n1	0.63µM*	0.63µM*	7.1µM*	2.6µM*	1.3µM*	3.5µM*
CN1C(=O)C(=Cc2ccc(Sc3ccccc3)o2)C(=O)N(C)C1=O	-27%	0%	i	8%	-4%	1%
CCN(CC)C(=O)N[C@@H]1C=C2c3cccc4[nH]cc(c34)C[C@@H]2N(C)C1	·	·	i	·	·	0%
SMILES	HepG2 tox	TGFb inhibitor	S2 tox	HT1080NT lethal	HT1080 IDH1KD tx	ATXN2 expr inh
COc1ccc(NC(=O)c2cn(CCC#N)nc2-c2cccc([N+](=O)[O-])c2)cc1	8%	9%	?	-21%	1%	0%
Oc1cccc2cccnc12	5.6µM*	3.5µM*	13µM*!	·	·	11µM*!
CC(C)(C)n1nnnc1C(CCc1ccccc1)N1CCC(n2c(=O)[nH]c3ccccc32)CC1 (centres undefined)	0%	?	?	?	?	?
O=Cc1cn(Cc2ccc(Br)cc2)c2ccccc12	-46%	1µM*	?	-15%	-12%	?
COc1cc([N+](=O)[O-])c2nc(C)ccc2c1[N+](=O)[O-]	-72%	?	28µM*	?	?	-25%
CC(/C=N/NC(=O)c1cc(-c2ccncc2)nc2ccccc12)=C\c1ccco1	-6%	?	i	0.89µM*	1µM*	-7%
COc1cc([N+](=O)[O-])c2ncccc2c1[N+](=O)[O-]	-69%	1%	?	15µM*	7.3µM*	?
C[C@]12CC[C@@H]3c4cc(O)c(O)cc4CC[C@H]3[C@@H]1CC[C@@H]2O	-21%	?	?	?	6.5µM*	-15%
CC1(C)CSC(=NCc2ccccc2)N1	-32%	8.9µM*	i	2%	-3%	·
CCCCC(=O)Nc1c(C(=O)N2CCN(c3ccccc3F)CC2)oc2ccccc12	-25%	?	·	·	·	·
CC(=O)OC(C)(C)/C=C/C(=O)[C@](C)(O)C1[C@H](O)C[C@@]2(C)C3CC=C4C(C[C@H](O)C(=O)C4(C)C)[C@]3(C)C(=O)C[C@]12C (some centres undefined)	-19%	?	?	?	0.033µM*	?
O=C1NC(=O)C(=Cc2ccc(-c3ccc(S(=O)(=O)N4CCOCC4)cc3)o2)C(=O)N1	-10%	-6%	i	15%	13%	2%
Cc1ccc(C)c(NC(=O)Cn2c(=O)oc3cc(S(=O)(=O)NCc4ccccc4)ccc32)c1	-37%	?	i	·	·	-9%
Cc1ccc(-c2nc(N(C)C3CCN(C)CC3)c3ccccc3n2)cc1	13µM*	?	?	13µM*	16µM*	20µM*
C=C1C(=O)O[C@@H]2C[C@@H](C)[C@@H]3C=CC(=O)[C@@]3(C)[C@@H](OC(=O)CC(=O)O[C@H]3[C@@H]4C(=C)C(=O)O[C@@H]4C[C@@H](C)[C@@H]4C=CC(=O)[C@]43C)[C@H]12	0.56µM*	0.25µM*	·	?	0.23µM*	0.32µM*
CCCCn1c(=O)c(C(=O)NCc2ccncc2)c(O)c2ccccc21	18%	10%	?	-20%	?	-25%
